# Test results: the supplement of paper PMC4466140
# B1: unnamed (peptide)
# chain: QTREPNEPPPPSPAM
# Target: AgAbp1
# Test: SPOT peptide array binding signal intensity (averaged, normalized) (arbitrary units (background-subtracted, floor 0; scale differs between SH3 domains)); higher = stronger binding of the SH3 domain to the peptide
# How it was run: (§1)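 To measure binding, SH3 domains from four yeast species were fused to GST, expressed in E. coli BL21(DE3) and purified on glutathione Sepharose. Each domain was incubated at 10 μg/ml overnight at 4°C on cellulose membranes with synthetic 15-mer peptides whose cysteines were replaced by serines. Anti-GST antibody, an HRP anti-mouse secondary and luminol were used for detection, and images were quantified with Genespotter. Reported binding signal is normalized, background-subtracted spot intensity averaged over replicates, in arbitrary units that differ between domains.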
row,Binder,SPOT peptide array binding signal intensity
1,B1,≤ 0

# Target: AgBbc1
# Test: as above
# How it was run: as §1
row,Binder,SPOT peptide array binding signal intensity
1,B1,≤ 0

# Target: AgBem1-D1
# Test: as above
# How it was run: as §1
row,Binder,SPOT peptide array binding signal intensity
1,B1,≤ 0

# Target: AgBzz1-D1
# Test: as above
# How it was run: as §1
row,Binder,SPOT peptide array binding signal intensity
1,B1,1.5

# Target: AgBzz1-D2
# Test: as above
# How it was run: as §1
row,Binder,SPOT peptide array binding signal intensity
1,B1,4

# Target: AgCyk3
# Test: as above
# How it was run: as §1
row,Binder,SPOT peptide array binding signal intensity
1,B1,≤ 0

# Target: AgFus1
# Test: as above
# How it was run: as §1
row,Binder,SPOT peptide array binding signal intensity
1,B1,≤ 0

# Target: AgHof1
# Test: as above
# How it was run: as §1
row,Binder,SPOT peptide array binding signal intensity
1,B1,2.5

# Target: AgHse1
# Test: as above
# How it was run: as §1
row,Binder,SPOT peptide array binding signal intensity
1,B1,≤ 0

# Target: AgLsb1
# Test: as above
# How it was run: as §1
row,Binder,SPOT peptide array binding signal intensity
1,B1,≤ 0

# Target: AgLsb4
# Test: as above
# How it was run: as §1
row,Binder,SPOT peptide array binding signal intensity
1,B1,≤ 0

# Target: AgMyo5
# Test: as above
# How it was run: as §1
row,Binder,SPOT peptide array binding signal intensity
1,B1,1420

# Target: AgNbp2
# Test: as above
# How it was run: as §1
row,Binder,SPOT peptide array binding signal intensity
1,B1,≤ 0

# Target: AgRvs167
# Test: as above
# How it was run: as §1
row,Binder,SPOT peptide array binding signal intensity
1,B1,0.667

# Target: AgSho1
# Test: as above
# How it was run: as §1
row,Binder,SPOT peptide array binding signal intensity
1,B1,≤ 0

# Target: AgSla1-D1-D2
# Test: as above
# How it was run: as §1
row,Binder,SPOT peptide array binding signal intensity
1,B1,≤ 0

# Target: AgSla1-D3
# Test: as above
# How it was run: as §1
row,Binder,SPOT peptide array binding signal intensity
1,B1,≤ 0

# Target: CaAbp1-D1
# Test: as above
# How it was run: as §1
row,Binder,SPOT peptide array binding signal intensity
1,B1,≤ 0

# Target: CaAbp1-D2
# Test: as above
# How it was run: as §1
row,Binder,SPOT peptide array binding signal intensity
1,B1,≤ 0

# Target: CaBbc1
# Test: as above
# How it was run: as §1
row,Binder,SPOT peptide array binding signal intensity
1,B1,≤ 0

# Target: CaBem1-D1
# Test: as above
# How it was run: as §1
row,Binder,SPOT peptide array binding signal intensity
1,B1,≤ 0

# Target: CaBzz1-D1
# Test: as above
# How it was run: as §1
row,Binder,SPOT peptide array binding signal intensity
1,B1,8

# Target: CaBzz1-D2
# Test: as above
# How it was run: as §1
row,Binder,SPOT peptide array binding signal intensity
1,B1,≤ 0

# Target: CaCyk3
# Test: as above
# How it was run: as §1
row,Binder,SPOT peptide array binding signal intensity
1,B1,≤ 0

# Target: CaFus1
# Test: as above
# How it was run: as §1
row,Binder,SPOT peptide array binding signal intensity
1,B1,6.5

# Target: CaHof1
# Test: as above
# How it was run: as §1
row,Binder,SPOT peptide array binding signal intensity
1,B1,0.25

# Target: CaHse1
# Test: as above
# How it was run: as §1
row,Binder,SPOT peptide array binding signal intensity
1,B1,0.75

# Target: CaLsb1
# Test: as above
# How it was run: as §1
row,Binder,SPOT peptide array binding signal intensity
1,B1,0.25

# Target: CaLsb4
# Test: as above
# How it was run: as §1
row,Binder,SPOT peptide array binding signal intensity
1,B1,≤ 0

# Target: CaMyo5
# Test: as above
# How it was run: as §1
row,Binder,SPOT peptide array binding signal intensity
1,B1,108

# Target: CaNbp2
# Test: as above
# How it was run: as §1
row,Binder,SPOT peptide array binding signal intensity
1,B1,≤ 0

# Target: CaRvs167
# Test: as above
# How it was run: as §1
row,Binder,SPOT peptide array binding signal intensity
1,B1,1.67

# Target: CaRvs167-3
# Test: as above
# How it was run: as §1
row,Binder,SPOT peptide array binding signal intensity
1,B1,≤ 0

# Target: CaSho1
# Test: as above
# How it was run: as §1
row,Binder,SPOT peptide array binding signal intensity
1,B1,≤ 0

# Target: CaSla1-D1-D2
# Test: as above
# How it was run: as §1
row,Binder,SPOT peptide array binding signal intensity
1,B1,≤ 0

# Target: CaSla1-D3
# Test: as above
# How it was run: as §1
row,Binder,SPOT peptide array binding signal intensity
1,B1,0.5

# Target: ScAbp1
# Test: as above
# How it was run: as §1
row,Binder,SPOT peptide array binding signal intensity
1,B1,≤ 0

# Target: ScBbc1
# Test: as above
# How it was run: as §1
row,Binder,SPOT peptide array binding signal intensity
1,B1,≤ 0

# Target: ScBem1-D1
# Test: as above
# How it was run: as §1
row,Binder,SPOT peptide array binding signal intensity
1,B1,≤ 0

# Target: ScBzz1-D1
# Test: as above
# How it was run: as §1
row,Binder,SPOT peptide array binding signal intensity
1,B1,7

# Target: ScBzz1-D2
# Test: as above
# How it was run: as §1
row,Binder,SPOT peptide array binding signal intensity
1,B1,≤ 0

# Target: ScCyk3
# Test: as above
# How it was run: as §1
row,Binder,SPOT peptide array binding signal intensity
1,B1,≤ 0

# Target: ScFus1
# Test: as above
# How it was run: as §1
row,Binder,SPOT peptide array binding signal intensity
1,B1,≤ 0

# Target: ScHof1
# Test: as above
# How it was run: as §1
row,Binder,SPOT peptide array binding signal intensity
1,B1,1

# Target: ScHse1
# Test: as above
# How it was run: as §1
row,Binder,SPOT peptide array binding signal intensity
1,B1,≤ 0

# Target: ScLsb1
# Test: as above
# How it was run: as §1
row,Binder,SPOT peptide array binding signal intensity
1,B1,0.5

# Target: ScLsb2
# Test: as above
# How it was run: as §1
row,Binder,SPOT peptide array binding signal intensity
1,B1,≤ 0

# Target: ScLsb3
# Test: as above
# How it was run: as §1
row,Binder,SPOT peptide array binding signal intensity
1,B1,13.5

# Target: ScLsb4
# Test: as above
# How it was run: as §1
row,Binder,SPOT peptide array binding signal intensity
1,B1,1.5

# Target: ScMyo3
# Test: as above
# How it was run: as §1
row,Binder,SPOT peptide array binding signal intensity
1,B1,2210

# Target: ScMyo5
# Test: as above
# How it was run: as §1
row,Binder,SPOT peptide array binding signal intensity
1,B1,1580

# Target: ScNbp2
# Test: as above
# How it was run: as §1
row,Binder,SPOT peptide array binding signal intensity
1,B1,≤ 0

# Target: ScPex13
# Test: as above
# How it was run: as §1
row,Binder,SPOT peptide array binding signal intensity
1,B1,1.75

# Target: ScRvs167
# Test: as above
# How it was run: as §1
row,Binder,SPOT peptide array binding signal intensity
1,B1,1.33

# Target: ScSho1
# Test: as above
# How it was run: as §1
row,Binder,SPOT peptide array binding signal intensity
1,B1,2

# Target: ScSla1-D1-D2
# Test: as above
# How it was run: as §1
row,Binder,SPOT peptide array binding signal intensity
1,B1,1.5

# Target: ScSla1-D3
# Test: as above
# How it was run: as §1
row,Binder,SPOT peptide array binding signal intensity
1,B1,≤ 0

# Target: SpAbp1-D1
# Test: as above
# How it was run: as §1
row,Binder,SPOT peptide array binding signal intensity
1,B1,≤ 0

# Target: SpBbc1
# Test: as above
# How it was run: as §1
row,Binder,SPOT peptide array binding signal intensity
1,B1,≤ 0

# Target: SpBzz1-D1
# Test: as above
# How it was run: as §1
row,Binder,SPOT peptide array binding signal intensity
1,B1,≤ 0

# Target: SpBzz1-D2
# Test: as above
# How it was run: as §1
row,Binder,SPOT peptide array binding signal intensity
1,B1,0.5

# Target: SpCyk3
# Test: as above
# How it was run: as §1
row,Binder,SPOT peptide array binding signal intensity
1,B1,0.5

# Target: SpHof1
# Test: as above
# How it was run: as §1
row,Binder,SPOT peptide array binding signal intensity
1,B1,≤ 0

# Target: SpHof1-2
# Test: as above
# How it was run: as §1
row,Binder,SPOT peptide array binding signal intensity
1,B1,7.75

# Target: SpHof1-3
# Test: as above
# How it was run: as §1
row,Binder,SPOT peptide array binding signal intensity
1,B1,≤ 0

# Target: SpHse1
# Test: as above
# How it was run: as §1
row,Binder,SPOT peptide array binding signal intensity
1,B1,≤ 0

# Target: SpLsb1
# Test: as above
# How it was run: as §1
row,Binder,SPOT peptide array binding signal intensity
1,B1,≤ 0

# Target: SpLsb4
# Test: as above
# How it was run: as §1
row,Binder,SPOT peptide array binding signal intensity
1,B1,≤ 0

# Target: SpMyo1
# Test: as above
# How it was run: as §1
row,Binder,SPOT peptide array binding signal intensity
1,B1,1240

# Target: SpNbp2
# Test: as above
# How it was run: as §1
row,Binder,SPOT peptide array binding signal intensity
1,B1,≤ 0

# Target: SpPex13
# Test: as above
# How it was run: as §1
row,Binder,SPOT peptide array binding signal intensity
1,B1,2

# Target: SpRvs167
# Test: as above
# How it was run: as §1
row,Binder,SPOT peptide array binding signal intensity
1,B1,1.67

# Target: SpSla1-D1-D2
# Test: as above
# How it was run: as §1
row,Binder,SPOT peptide array binding signal intensity
1,B1,≤ 0

# Target: SpSla1-D3
# Test: as above
# How it was run: as §1
row,Binder,SPOT peptide array binding signal intensity
1,B1,≤ 0
